BAZ2B block: qHTS Assay for Inhibitors of BAZ2B. AlphaScreen BAZ2B-H3K14Ac peptide displacement. Potency, µM (series often up to 114 µM), inactives show top-dose activity change, negative = inhibition, actives largely listed as inhibitors. 4.4% of 360,000 active. AID 504333, 2011; note: potency is the fitted concentration of half-maximal effect; % is set by controls: 0 for no effect and ±100 for the full control effect; nearly all actives have a fitted effect of over 60% in size
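Multi-concentration screen (max 110 uM) measuring displacement of acetylated histone H3 peptide from BAZ2B by AlphaScreen, using 50 nM protein, 50 nM peptide and 10 ug/mL streptavidin donor plus Ni-chelate acceptor beads.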
Six1-Eya2 inh: qHTS Assay for Inhibitors of the Six1/Eya2 Interaction | 0.56% of 360,000 active | AlphaScreen GST-Six1/His-Eya2 binding, biochemical; active compounds read low | activity change, % (concentration not given with the values) | Homeobox protein SIX1 (Homo sapiens) + Protein phosphatase EYA2 (Homo sapiens), …; in the data active = activity change below about -65%; inconclusive = mostly about -30% to -63%; note: % is set by controls: 0 for no effect and ±100 for the full control effect
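Homogeneous AlphaScreen proximity assay pairing GST-Six1 with His-tagged Eya2 (added as 5X mix: 250 nM and 500 nM) in 50 mM Tris pH 8.0, 300 mM NaCl, 1 mM TCEP. Glutathione donor and nickel acceptor beads; 1 h, 37 °C, dark.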
CtBP-E1A blk: qHTS Assay for Inhibitors of the CtBP/E1A Interaction. CtBP / adenovirus E1A interaction (AlphaScreen). AlphaScreen GST-E1A/His-CtBP binding, 1536-well; active compounds read low. activity change, % (no concentration beside the values). 0.49% of 340,000 active. AID 651724, 2012; in the data active = activity change below about -65%; inconclusive = mostly about -30% to -63%; note: % is set by controls: 0 for no effect and ±100 for the full control effect
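Steps: dispense buffer (Tris pH 8.0, NaCl 300 mM, TCEP 1 mM, BSA, Tween 20); add 5X protein mix (GST-E1A, His-CtBP, 125 nM each); pin 23 nL compound; 2 h at 37 °C, dark; add 5X beads (50 ug/mL); 1 h; read.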
JMJD2A Tudor: qHTS Assay for Inhibitors of JMJD2A-Tudor Domain; 4.4% of 390,000 active; AlphaScreen JMJD2A-Tudor / H3K4me3 peptide binding; Lysine-specific demethylase 4A (Homo sapiens), O75164; AID 504339, 2011; Potency, µM (top dose mostly 114 µM), inactives show at the top dose activity change, negative = inhibition, actives largely listed as inhibitors; note: potency is the fitted concentration of half-maximal effect; % is set by controls: 0 for no effect and ±100 for the full control effect; nearly all actives have a fitted effect of over 50% in size
G9a inh: qHTS Assay for Inhibitors of Histone Lysine Methyltransferase G9a. Potency, µM (titrated, usually from 102 µM), for the others: at the highest dose activity, negative = inhibition, actives largely listed as inhibitors. G9a H3K9 monomethylation, AlphaScreen, 2 h. Histone-lysine N-methyltransferase EHMT2 (Homo sapiens), Q96KQ7. 8.8% of 350,000 active; note: potency is the fitted concentration of half-maximal effect; % is set by controls: 0 for no effect and ±100 for the full control effect; nearly all actives have a fitted effect of over 75% in size
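AlphaScreen read-out: biotin-H3K9 peptide (500 nM) methylation by 20 nM enzyme with 20 uM SAM, 2 h at room temperature after 15 min compound preincubation; anti-monomethyl H3K9 antibody plus donor/acceptor beads, 10 min dark.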
HP1b chromo inh: HTS for Inhibitors of HP1-beta Chromodomain Interactions with Methylated Histone Tails. Chromobox protein homolog 1 (Homo sapiens), P83916. AlphaScreen HP1-beta / biotin-H3K9me3 peptide binding. Potency, µM (top dose mostly 114 µM), for the others: at the top dose activity change, negative = inhibition, hits mostly inhibitors. 0.56% of 390,000 active; note: potency is the fitted concentration of half-maximal effect; nearly all actives have a fitted effect of over 70% in size
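AlphaScreen: HP1-beta (50 nM) preformed 30 min with biotin-H3(1-18)K9me3 peptide (50 nM) in PBS pH 7.4, 0.01% Tween-20. Compound added for 30 min at RT, then streptavidin donor/nickel chelate acceptor beads (10 ug/mL) for 30 min.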
* marks the source's active call; other numbers are inactive results; u = inconclusive; x = no result shown; [ ] = dose if it differs, or a comment. The list is not random: actives were taken first. Their share in the collection is about 10%. Unless noted, calls come from the whole dose curve; as a rule, active = well fitted inhibition curve with a large enough effect; inconclusive = small, poorly fitted or top-dose-only effect; inactive = no such curve, though single readings can be large or run the other way.

SMILES	BAZ2B block	Six1-Eya2 inh	CtBP-E1A blk	JMJD2A Tudor	G9a inh	HP1b chromo inh
NC(=S)NN=C1c2cc(OCCN3CCOCC3)ccc2-c2ccc(OCCN3CCOCC3)cc21	39.8µM*	-14.5	u	u	31.6µM*	u
Cc1ccc2nc3c(c(N)c2c1)CCN3c1ccccc1	56.2µM*	-9.2	-9.9	0.794µM*	17.8µM*	u
Cc1cccc(CNC(=O)c2ccc(NC(=O)C3=CSCCO3)cc2)c1	-16.9%	-0.9	2.0	20µM*	-8.9%[59 µM]	7.9%
CN(C)c1nc(C(=O)NN)nc(N(C)C)n1	-0.1%	0.0	6.4	-18.6%	33.3%[12.7 µM]	50.1%
CC1=CC(C)C(C[N+]2(C)CCCCC2)C(C)C1 (centres undefined)	u	7.3	6.5	-1.0%	25.1µM*	-4.5%
Cc1csc(NC(=O)NCC2CCCC(CNC(=O)Nc3nc(C)cs3)C2)n1 (centres undefined)	-29.8%	-23.0	-14.7	-28.7%	14.1µM*	1.1%
Cc1nc2cccnc2n1-c1cccc(C(=O)N2CCN(c3ccc(Cl)cc3)CC2)c1	u	x	x	u	-4.3%[59 µM]	10.9%
C=CCc1cccc2cc(C(=O)N3CCOCC3)c(=O)oc12	5.4%	7.1	-6.7	-13.1%	-46.5%	26.6%
COc1ccccc1NS(=O)(=O)c1cc(NC(=O)CC(C)(C)C)ccc1N1CCOCC1	-17.7%	-6.7	x	-9.0%[11.4 µM]	-3.1%	33.1%
Cc1ccccc1N1CC(O)(c2ccccc2)[N+]2=C1SCC2 (centres undefined)	5.0%	3.4	-14.3	-11.3%	31.6µM*	59.4%
O=C(COC(=O)c1ccccn1)c1cccc(Br)c1	17.8µM*	u	u	12.6µM*	x	19.0%
COc1ccc(N2CCN(C(=O)CNC(=O)c3ccco3)CC2)cc1	-8.3%	1.6	-1.9	-17.5%	x	9.5%
CCN(CC(=O)Nc1ccc(NC(C)=O)cc1)C(=O)CSc1ncnc2sc(C)c(C)c12	-32.4%	-11.0	4.5	u	12.6µM*	7.7%
O=S(=O)(Cc1ccccc1Cl)N1CCCC1	u	2.2	-78.7*	-12.0%	-17.6%	-22.0%
CN(Cc1ccco1)c1ncnc2ccc(-c3cccc(Cl)c3)cc12	-19.4%	x	x	x	-23.8%[12.7 µM]	x
N#CCCN(C(=O)CN1CCN(S(=O)(=O)c2ccc3c(c2)OCCO3)CC1)c1ccc(F)cc1	12.5%	2.6	-4.5	-25.6%	u	15.9%
CC(=O)Nc1ccc(SCC(c2ccccc2)N2CCN(C)CCC2=O)cc1 (centres undefined)	x	x	x	-11.0%	x	14.9%
COc1ccc(C(C(=O)NC2CCCC2)N(Cc2cccnc2)C(=O)c2snc(C(N)=O)c2N)cc1 (centres undefined)	-21.2%	4.4	-14.9	-7.7%	8.5%	134.1%
O=C(CCCN1C(=O)/C(=C/c2ccccc2Cl)SC1=S)Nc1cccnc1	u	-24.9	0.0	22.4µM*	-34.5%	-17.1%
OC(CN1CCNCC1)Cn1c2ccccc2c2ccccc21 (centres undefined)	-18.8%	-4.8	-2.5	-27.9%	50.1µM*	12.4%
COc1cccc(CNc2ccc3c(c2)ncn3C)c1OC	u	4.2	-1.1	u	37.6%[59 µM]	-4.4%
COc1cc(CNCc2cccs2)ccc1OCc1ccccc1	6.7%	-4.9	7.6	-6.3%	-1.7%[59 µM]	28.6%
C=CCn1c(O)c(N=Nc2ccccc2C)c2ccccc21	-37.0%	5.9	7.0	u	3.98µM*	u
COc1ccc(-n2nc(C(=O)NCC(=O)N3CCCC3)c3ccccc3c2=O)c(OC)c1	5.7%	-7.1	-17.1	-2.0%	9.3%[59 µM]	-2.2%
Cc1ccc(C(=O)N2CC(=O)Nc3ccc(F)cc3C2c2ccccc2)cc1 (centres undefined)	-12.0%	3.2	-18.1	-16.3%	u	-1.0%
SMILES	BAZ2B block	Six1-Eya2 inh	CtBP-E1A blk	JMJD2A Tudor	G9a inh	HP1b chromo inh
Cc1ccc(N2C(=O)c3ccccc3C2=O)cc1	-9.9%	5.7	5.6	0.0%	x	20.7%
Nc1nc(N)nc(-c2ccc(Cl)cc2)n1	79.4µM*	2.6	7.8	-11.5%	-2.4%	7.0%
O=C(CN1C(=O)C(c2ccc(F)cc2)=NC12CCCCCC2)Nc1ccc(F)c(Cl)c1	-2.7%	x	x	-18.8%	0.4%[59 µM]	21.4%
Cc1cc(NC(c2ccc(Cl)cc2)c2ccc3cccnc3c2O)no1 (centres undefined)	44.7µM*	-65.5*	u	u	23.2%[59 µM]	23.5%
COc1cccc(CNC(=O)c2sc3ncccc3c2-n2c(C)ccc2C)c1OC	-27.8%	x	x	u	u	14.6%[57 µM]
CSc1ccc(/C=C/C(=O)OCC(=O)NC2CCCCCC2)cc1	x	20.0	16.2	x	x	x
CCCCn1cnc2cc(NCc3ccncc3)ccc21	-10.6%	-0.1	6.0	u	u	8.2%
CC(=O)Nc1ccc(-c2csc(NCc3ccco3)n2)cc1	-33.1%	-1.5	-1.4	u	10µM*	-28.0%
Clc1ccc(-c2csc3ncnc(Cl)c23)cc1	2.7%	0.4	-4.1	7.4%	-5.1%[59 µM]	44.8%[57 µM]
COc1ccc(N2CCOCC2)c(NC(=O)c2ccc(Br)o2)c1	u	-9.8	-1.2	-10.2%	u	12.5%
O=C(CCCCCNC(=S)Nc1ccc(Cl)cc1)C[N+](=O)[O-]	-15.8%	-4.8	1.2	-14.8%	u	u
Cc1ccccc1OCC(=O)N/N=C/c1cccc2cccnc12	39.8µM*	-75.8*	-12.9	50.1µM*	x	14.5%
C=CCOc1ccc(/C=C2\SC(=S)N(NS(=O)(=O)c3ccccc3)C2=O)cc1	50.1µM*	1.7	5.0	u	26.7%[2.33 µM]	-25.1%
O=C(C[n+]1ccccc1)N/N=C/c1ccccc1F	x	0.5	u	u	6.8%	-13.4%
CC1CCc2ccccc2N1CC(=O)Nc1cccc(S(=O)(=O)N2CCCC2)c1 (centres undefined)	-35.3%	-17.4	-7.0	u	20µM*	28.2%
O=C(COc1ccc(Cl)cc1)NN=C1CCCCCCC1	-8.6%	-1.8	5.9	-4.1%	59.3%	18.4%

Assay outcomes (PubChem)
